Experimental data taken from PubChem BioAssay (NCI).
This is part of a sample that, as a whole, favours compounds with a hit. Of some 83,000 tested, about 20% had one in any assay.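 Negative percent growth values reflect cell death: -40 means 40% of the cells present at the start died, and -100 means all died.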 Unmarked numbers belong to inactive results. Calls of active or inactive are those of the source. How the source made its calls: active means growth percent below 10; inactive means the rest.

Columns and labels:
Assay in all cases: NCI-60 one-dose screen, 48 h (100 = growth as untreated, 0 = no growth, -100 = all killed)
Settings in all cases: 10 µM unless noted
NCI-H23 lung = system: NCI-H23 lung
NCI-H226 lung = system: NCI-H226 lung
NCI-H322M lung = system: NCI-H322M lung
HOP-62 NSCLC = system: HOP-62 NSCLC
NCI-H460 lung = system: NCI-H460 lung
HOP-92 NSCLC = system: HOP-92 NSCLC
NCI-H522 lung = system: NCI-H522 lung
A549/ATCC NSCLC = system: A549/ATCC NSCLC
786-0 renal = system: 786-0 renal
COLO 205 colon = system: COLO 205 colon
DU-145 prostate = system: DU-145 prostate
K-562 leukemia = system: K-562 leukemia
MALME-3M melanoma = system: MALME-3M melanoma
MDA-MB-231 breast = system: MDA-MB-231 breast
RXF 393 renal = system: RXF 393 renal
SF-268 CNS = system: SF-268 CNS
SF-295 CNS = system: SF-295 CNS
SF-539 CNS = system: SF-539 CNS
UACC-257 melanoma = system: UACC-257 melanoma
M14 melanoma = system: M14 melanoma

| SMILES | growth (NCI-H23 lung) [%] | growth (NCI-H226 lung) | growth (NCI-H322M lung) [%] | growth (HOP-62 NSCLC) | growth (NCI-H460 lung) | growth (HOP-92 NSCLC) [%] | growth (NCI-H522 lung) | growth (A549/ATCC NSCLC) | growth (786-0 renal) | growth (COLO 205 colon) | growth (DU-145 prostate) | growth (K-562 leukemia) | growth (MALME-3M melanoma) | growth (MDA-MB-231 breast) [%] | growth (RXF 393 renal) | growth (SF-268 CNS) [%] | growth (SF-295 CNS) | growth (SF-539 CNS) | growth (UACC-257 melanoma) [%] | growth (M14 melanoma) |
| --- | --- | --- | --- | --- | --- | --- | --- | --- | --- | --- | --- | --- | --- | --- | --- | --- | --- | --- | --- | --- |
| COc1ccc(OC)c(-c2cc(-c3ccc(Cl)cc3)c3c(N)c(C(=O)c4ccc(Cl)cc4)sc3n2)c1 | 91.4 | 96.1% | 93.6 | 81.3% | 105% | 90.9 | 86.1% | 97.3% | 97.3% | 110% | 107% | 118% | 89.7% | 90.4 | 115% | 100 | 99.2% | 101% | 98.2 | 102% |
| Cc1cc2nc3c4ccc(Br)cc4n(CCN(C)C)c3nc2cc1C | 14.8 | 1.57% (active) | 18.9 | 16% | 2.47% (active) | 34.8 | -1.24% (active) | 5.41% (active) | 23.2% | -8% (active) | 3.18% (active) | 4.08% (active) | 0.769% (active) | 15.2 | 16.4% | 31 | 14.8% | 17.2% | 18 | 14.8% |
| N/C(=N\C(N)=N\c1nc2ccccc2s1)c1cnccn1 | 19.8 | 22.5% | 25.1 | 40.2% | 11.8% | 47 | 22.4% | 21.1% | 23.4% | 16.2% | 28.2% | 17.1% | 16.8% | 58.1 | -43% (active) | 26.5 | 28% | 16% | 35.5 | 23.2% |
| COc1ccccc1NS(=O)(=O)c1cccc(C(=O)Nc2ccc(Br)cc2)c1 | 35.9 | 44.2% | 53.1 | 62.9% | 47% | 38.9 | 46.7% | 46% | 59.5% | 57.9% | 52.1% | 25.6% | 32% | 50.6 | 57.7% | 30.9 | 27% | 64.3% | 32.9 | 38.9% |
| Cc1ccc(S(=O)(=O)NNC(=O)/C(=C\c2ccc(Cl)cc2)c2nc3ccccc3s2)cc1 | 96.4 | 81.2% | 92.7 | 109% | 86% | 87.3 | 91.7% | 91.9% | 99.5% | 117% | 101% | 84% | 98.6% | 95.6 | 101% | 91.9 | 103% | 104% | 98 | 86% |
| N/C(=N\C(N)=N\c1nc2ccccc2s1)c1ccnc(Br)c1 | 44.5 | 60.1% | 97.4 | 29.8% | 16.4% | 47 | 9.9% (active) | 61.3% | 32.2% | 21.4% | 42.7% | 14% | 64.5% | 51.7 | 15.7% | 50 | 5.59% (active) | 8.41% (active) | 46.2 | 21.5% |
| Cc1nn(-c2ccccc2)c(Oc2c(Cl)cccc2Cl)c1/C=N/N=c1\sc2ccccc2n1C | 72.5 | 53.3% | 82.2 | 83.6% | 17.4% | 60.3 | 65.5% | 47.5% | 50.8% | 40.8% | 67.7% | 28.3% | 81.6% | 51.3 | 54.7% | 52.2 | 54.3% | 49.9% | 71.3 | 60.8% |
| O=C(/C=C(/C=C/c1coc2ccccc12)OB(F)F)/C=C/c1coc2ccccc12 | 93.9 | 105% | 103 | 113% | 87.7% | 91 | 90.6% | 91.6% | 102% | 95.9% | 99.1% | 72% | 94.5% | 101 | 109% | 93.4 | 101% | 110% | 92.3 | 96% |
| O=C(NCCNc1nccc(-c2c(-c3cccc(F)c3)nc3sccn23)n1)c1ccc(Cl)cc1 | 73.5 | 51.2% | 66.3 | 91.9% | 35.8% | 87.1 | 68.4% | 34.8% | 54.6% | 29.8% | 71% | 54.4% | 34.9% | 65.5 | 72.9% | 67.9 | 73.8% | 90% | 76 | 38.8% |
| CCN(Cc1ccccc1)c1ccc(C=O)cc1 | 96.3 | 2.99% (active) | 93.9 | 108% | 100% | 81.9 | 100% | 98.1% | 102% | 113% | 110% | 93.3% | 117% | 96.5 | 88.6% | 106 | 114% | 87.7% | 106 | 102% |
| N/C(=N\C(N)=N\c1nc2ccccc2s1)c1cccc(Cl)c1 | 58.4 | 85.6% | 97.7 | -8.36% (active) | 51.7% | 108 | 87.5% | 9.74% (active) | 94.4% | 101% | 89.6% | 72.8% | 102% | 73.7 | 115% | 83.6 | 12% | 99.2% | 113 | 96.1% |
| Cn1nc(CC#N)c2c(=N)n(N)cnc21 | 104 | 108% | 118 | 101% | 102% | 98.8 | 110% | 113% | 123% | 105% | 106% | 103% | 118% | 96.7 | 112% | 101 | 95% | 108% | 111 | 110% |
| O=S(=O)(NCCNc1nccc(-c2c(-c3cccc(O)c3)nc3occn23)n1)c1ccc(C(F)(F)F)cc1 | 102 | 106% | 108 | 107% | 94.9% | 92.6 | 94.6% | 94.8% | 101% | 44.1% | 108% | 97.2% | 7.76% (active) | 90.7 | 101% | 97.3 | 107% | 114% | 61.1 | 38.9% |
| CCCOc1ccc(/C=N/Nc2cc(C)nc3ccc(Cl)cc23)cc1 | 75.9 | 88.3% | 62.1 | 75.2% | -37.5% (active) | 69.2 | 86.9% | 36.9% | -86.4% (active) | -80.7% (active) | 24.2% | -37% (active) | -59% (active) | 60.1 | -18.9% (active) | 83.8 | -74.3% (active) | -62.6% (active) | 89.8 | -29.8% (active) |
